Data reported in PubChem BioAssay (Tox21).
Inconclusive results are not listed. Activity calls are given as the source filed them. Unless noted, calls come from the whole dose curve; as a rule, active = well fitted curve in the direction sought with a large enough effect in the repeat runs; inconclusive = weak or mixed curves; inactive = flat fitted curve, though single readings scatter.

Tests used:
[1] = qHTS assay to test for compound auto fluorescence at 535 nm (green) in HEK293 cells (AID 720680)
[2] = qHTS assay to test for compound auto fluorescence at 460 nm (blue) in HEK293 cell free culture (AID 720681)
How it was run: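 Test compounds were pinned into cell-free culture medium (DMEM with 10% FBS) and fluorescence was read directly at Ex/Em 405/460 nm. Signals were expressed as fluorescence equivalents of triamterene, with DMSO vehicle as control.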

[3] = qHTS assay to test for compound auto fluorescence at 535 nm (green) in HEK293 cell free culture (AID 720682)
How it was run: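 DMEM + 10% FBS, cell-free; cpd or DMSO pinned in; Ex485/Em535 read; output as fluorescein-equivalent signal.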

[4] = qHTS assay to test for compound auto fluorescence at 590 nm (red) in HEK293 cell free culture (AID 720683)
How it was run: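 Tox21 10K library compounds were pinned into cell-free DMEM with 10% FBS and fluorescence was read at excitation 540 nm. Activity is expressed as Rose Bengal sodium equivalency.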

[5] = qHTS assay to test for compound auto fluorescence at 590 nm (red) in HepG2 cell free culture (AID 720684)
How it was run: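 Red fluorescence (540 nm excitation, 590 nm emission) was measured after compound transfer into cell-free MEM supplemented with 10% FBS. Values are equivalencies against Rose Bengal sodium.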

[6] = qHTS assay to test for compound auto fluorescence at 460 nm (blue) in HepG2 cell free culture (AID 720685)
How it was run: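 Compound (23 nL) or DMSO pinned into cell-free MEM with 10% FBS; blue fluorescence read at 405/460 nm excitation/emission, expressed as auto-fluorescence equivalency to triamterene.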

[7] = qHTS assay to test for compound auto fluorescence at 535 nm (green) in HepG2 cell free culture (AID 720686)
[8] = qHTS assay to test for compound auto fluorescence at 460 nm (blue) in HepG2 cells (AID 720687)
How it was run: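 Cells (2,000/well in MEM with 10% FBS) attached overnight at 37 C, then were exposed to compound or DMSO for 1 hr at 37 C, 5% CO2. Fluorescence read at Ex/Em 405/460 nm, expressed as triamterene-equivalent signal.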

[9] = biological target: Glucocorticoid receptor (Homo sapiens) (UniProt P04150); experiment: qHTS assay to identify small molecule agonists of the glucocorticoid receptor (GR) signaling pathway (AID 720691; active = well fitted activation curve with a large enough effect in the signal ratio in the repeat runs, not every such curve was filed as active; the % refers to the signal ratio)
How it was run: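 Agonist mode in a HeLa line carrying a GRE-controlled beta-lactamase reporter. Compounds act for 18 h at 37 C before a 2 h room-temperature FRET substrate step and fluorescence reading.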
% is set by controls: 0 for no effect and ±100 for the full control effect.

Sequence of Glucocorticoid receptor (Homo sapiens) (P04150 whole entry, looked up): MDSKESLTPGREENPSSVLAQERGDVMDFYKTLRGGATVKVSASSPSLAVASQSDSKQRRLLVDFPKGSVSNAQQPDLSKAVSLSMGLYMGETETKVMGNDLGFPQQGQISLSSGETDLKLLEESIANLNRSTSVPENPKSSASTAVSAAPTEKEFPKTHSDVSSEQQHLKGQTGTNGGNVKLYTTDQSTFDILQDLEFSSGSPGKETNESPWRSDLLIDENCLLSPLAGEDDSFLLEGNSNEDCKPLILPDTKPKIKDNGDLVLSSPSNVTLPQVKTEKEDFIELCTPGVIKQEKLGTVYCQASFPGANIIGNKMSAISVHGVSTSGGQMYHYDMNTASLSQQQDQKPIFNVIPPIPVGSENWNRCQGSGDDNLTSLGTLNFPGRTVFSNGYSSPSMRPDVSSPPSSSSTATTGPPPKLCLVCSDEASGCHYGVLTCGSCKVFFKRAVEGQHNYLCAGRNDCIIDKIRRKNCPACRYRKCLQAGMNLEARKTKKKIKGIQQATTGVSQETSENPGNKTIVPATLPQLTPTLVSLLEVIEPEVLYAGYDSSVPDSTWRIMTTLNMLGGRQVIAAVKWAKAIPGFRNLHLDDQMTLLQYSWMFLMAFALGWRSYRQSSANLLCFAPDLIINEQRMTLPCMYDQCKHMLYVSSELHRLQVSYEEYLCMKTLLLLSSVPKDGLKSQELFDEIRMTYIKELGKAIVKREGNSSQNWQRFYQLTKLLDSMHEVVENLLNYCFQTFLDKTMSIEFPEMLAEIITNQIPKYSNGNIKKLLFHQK

CCCCCCCCCBr
inactive: outcome [1] | Potency [2] | outcome [3] | outcome [4] | outcome [5] | Potency [6] | outcome [7] | Potency [8]

O=C1NCN(c2ccccc2)C12CCN(CC1COc3ccccc3O1)CC2 (centres undefined)
inactive: outcome [1] | Potency [2] | outcome [3] | outcome [4] | outcome [5] | Potency [6] | outcome [7] | Potency [8]

Cc1cc(C(F)(C(F)(F)F)C(F)(F)F)ccc1NC(=O)c1cccc(I)c1C(=O)NC(C)(C)CS(C)(=O)=O
inactive: outcome [1] | Potency [2] | outcome [3] | outcome [4] | outcome [5] | Potency [6] | outcome [7] | Potency [8]

[Cd+2].[Cl-].[Cl-]
inactive: outcome [1] | Potency [2] | outcome [3] | outcome [4] | outcome [5] | Potency [6] | outcome [7] | Potency [8]

CN(C)C(=S)S
inactive: outcome [1] | Potency [2] | outcome [3] | outcome [4] | outcome [5] | Potency [6] | outcome [7] | Potency [8]

[Cl][Sb]([Cl])[Cl]
inactive: outcome [1] | Potency [2] | outcome [3] | outcome [4] | outcome [5] | Potency [6] | outcome [7] | Potency [8]

COC(=O)N(C(=O)N1CO[C@@]2(C(=O)OC)Cc3cc(Cl)ccc3C2=N1)c1ccc(OC(F)(F)F)cc1
inactive: outcome [1] | Potency [2] | outcome [3] | outcome [4] | outcome [5] | Potency [6] | outcome [7] | Potency [8]

N#CC(Cl)Cl
inactive: outcome [1] | Potency [2] | outcome [3] | outcome [4] | outcome [5] | Potency [6] | outcome [7] | Potency [8]

CC1(C)CN=C(NN=C(/C=C/c2ccc(C(F)(F)F)cc2)/C=C/c2ccc(C(F)(F)F)cc2)NC1
inactive: outcome [1] | Potency [2] | outcome [3] | outcome [4] | outcome [5] | Potency [6] | outcome [7] | Potency [8]

BrC(Br)Br
inactive: outcome [1] | Potency [2] | outcome [3] | outcome [4] | outcome [5] | Potency [6] | outcome [7] | Potency [8]

CCOC(=O)OC1=C(c2cc(C)ccc2C)C(=O)NC12CCC(OC)CC2 (centres undefined)
inactive: outcome [1] | Potency [2] | outcome [3] | outcome [4] | outcome [5] | Potency [6] | outcome [7] | Potency [8]

ClC1=C(Cl)C2(Cl)C3C(Cl)C(Cl)CC3C1(Cl)C2(Cl)Cl (centres undefined)
inactive: outcome [1] | Potency [2] | outcome [3] | outcome [4] | outcome [5] | Potency [6] | outcome [7] | Potency [8]

CC(C)OC(=S)S
inactive: outcome [1] | Potency [2] | outcome [3] | outcome [4] | outcome [5] | Potency [6] | outcome [7] | Potency [8]

COP(=S)(OC)Oc1cc(Cl)c(Br)cc1Cl
inactive: outcome [1] | Potency [2] | outcome [3] | outcome [4] | outcome [5] | Potency [6] | outcome [7] | Potency [8]

Oc1ccc(C(c2ccc(O)cc2)(C(F)(F)F)C(F)(F)F)cc1
inactive: outcome [1] | Potency [2] | outcome [3] | outcome [4] | outcome [5] | Potency [6] | outcome [7] | Potency [8]

CC(C)CC(C)Nc1ccc(Nc2ccccc2)cc1 (centres undefined)
inactive: outcome [1] | Potency [2] | outcome [3] | outcome [4] | outcome [5] | Potency [6] | outcome [7] | Potency [8]

CC(=O)/C=C/c1ccc2c(c1)OCO2
inactive: outcome [1] | Potency [2] | outcome [3] | outcome [4] | outcome [5] | Potency [6] | outcome [7] | Potency [8]

CSCCCN=C=S
inactive: outcome [1] | Potency [2] | outcome [3] | outcome [4] | outcome [5] | Potency [6] | outcome [7] | Potency [8]

CNC(C)Cc1ccc2c(c1)OCO2 (centres undefined)
inactive: outcome [1] | Potency [2] | outcome [3] | outcome [4] | outcome [5] | Potency [6] | outcome [7] | Potency [8]

COc1cccc(C(=O)CCN[C@@H](C)[C@H](O)c2ccccc2)c1
inactive: outcome [1] | Potency [2] | outcome [3] | outcome [4] | outcome [5] | Potency [6] | outcome [7] | Potency [8]

CC(=O)[O-].CC(=O)[O-].[Hg+2]
inactive: outcome [1] | Potency [2] | outcome [3] | outcome [4] | outcome [5] | Potency [6] | outcome [7] | Potency [8]

COc1cc(C=O)cc2c1[C@H](COC(N)=O)[C@]1(OC(C)=O)ON2C[C@H]2[C@@H]1N2C(C)=O
inactive: outcome [1] | Potency [2] | outcome [3] | outcome [4] | outcome [5] | Potency [6] | outcome [7] | Potency [8]

Nc1ccc(Sc2ccc(N)cc2)cc1
inactive: outcome [1] | Potency [2] | outcome [3] | outcome [4] | outcome [5] | Potency [6] | outcome [7] | Potency [8]

O=C(Nc1ccc2[nH]ccc2c1)c1cc2cc(F)ccc2n1Cc1cccc(F)c1
inactive: outcome [1] | Potency [2] | outcome [3] | outcome [4] | outcome [5] | Potency [6] | outcome [7] | Potency [8]

O=[N+]([O-])c1ccc2ccc3cccc4ccc1c2c34
inactive: outcome [1] | Potency [2] | outcome [3] | outcome [4] | outcome [5] | Potency [6] | outcome [7] | Potency [8]

CCc1nn(C)c(C(=O)NCc2ccc(C(C)(C)C)cc2)c1Cl
inactive: outcome [1] | Potency [2] | outcome [3] | outcome [4] | outcome [5] | Potency [6] | outcome [7] | Potency [8]

CC(=O)[O-].CC(=O)[O-].O.O.[Cd+2]
inactive: outcome [1] | Potency [2] | outcome [3] | outcome [4] | outcome [5] | Potency [6] | outcome [7] | Potency [8]

CCCN(CCC)c1c([N+](=O)[O-])cc(S(N)(=O)=O)cc1[N+](=O)[O-]
inactive: outcome [1] | Potency [2] | outcome [3] | outcome [4] | outcome [5] | Potency [6] | outcome [7] | Potency [8]

CCCCCCCCCC[N+](C)(C)CCCCCCCCCC
inactive: outcome [1] | Potency [2] | outcome [3] | outcome [4] | outcome [5] | Potency [6] | outcome [7] | Potency [8]

O=CC(Br)(Br)Br
inactive: outcome [1] | Potency [2] | outcome [3] | outcome [4] | outcome [5] | Potency [6] | outcome [7] | Potency [8]

NNC(=O)c1ccccc1
inactive: outcome [1] | Potency [2] | outcome [3] | outcome [4] | outcome [5] | Potency [6] | outcome [7] | Potency [8]

BrCBr
inactive: outcome [1] | Potency [2] | outcome [3] | outcome [4] | outcome [5] | Potency [6] | outcome [7] | Potency [8]

N#CSCSC#N
inactive: outcome [1] | Potency [2] | outcome [3] | outcome [4] | outcome [5] | Potency [6] | outcome [7] | Potency [8]

CC(=O)[O-].[Tl+]
inactive: outcome [1] | Potency [2] | outcome [3] | outcome [4] | outcome [5] | Potency [6] | outcome [7] | Potency [8]

Clc1ccc(-c2ccc(Cl)c(Cl)c2Cl)c(Cl)c1Cl
inactive: outcome [1] | Potency [2] | outcome [3] | outcome [4] | outcome [5] | Potency [6] | outcome [7] | Potency [8]

OC(c1ccc(Cl)cc1)(c1ccc(Cl)cc1)C(Cl)(Cl)Cl
inactive: outcome [1] | Potency [2] | outcome [3] | outcome [4] | outcome [5] | Potency [6] | outcome [7] | Potency [8]

CC(C)(C)OO
inactive: outcome [1] | Potency [2] | outcome [3] | outcome [4] | outcome [5] | Potency [6] | outcome [7] | Potency [8]

CN(C)C(=S)[S-].CN(C)C(=S)[S-].[Cu+2]
inactive: fluorescence, % of fluorescein [1] -0.0159% [at 18.6 µM] | fluorescence, % of fluorescent control [2] -0.0097% [at 18.6 µM] | activity change [3] 0.0031% [at 18.6 µM] | fluorescence, % of fluorescent control [4] 0.0139% [at 18.6 µM] | fluorescence, % of Rose Bengal [5] 0.0949% [at 18.6 µM] | fluorescence, % of fluorescent control [6] -0.0974% [at 18.6 µM] | fluorescence, % of fluorescein control [7] 0.0404% [at 18.6 µM] | fluorescence, % of fluorescent control [8] 0.125% [at 18.6 µM]

CCOP(=O)(NC(C)C)Oc1ccc(SC)c(C)c1 (centres undefined)
inactive: outcome [1] | Potency [2] | outcome [3] | outcome [4] | outcome [5] | Potency [6] | outcome [7] | Potency [8] | Potency [9]

CC1(c2ccc(Oc3ccccc3)cc2)OC(=O)N(Nc2ccccc2)C1=O (centres undefined)
inactive: outcome [1] | Potency [2] | outcome [3] | outcome [4] | outcome [5] | Potency [6] | outcome [7] | Potency [8]

N#CCCC(Br)(C#N)CBr (centres undefined)
inactive: outcome [1] | Potency [2] | outcome [3] | outcome [4] | outcome [5] | Potency [6] | outcome [7] | Potency [8] | Potency [9]

Oc1cc(Cl)c(Cl)c(Cl)c1
inactive: outcome [1] | Potency [2] | outcome [3] | outcome [4] | outcome [5] | Potency [6] | outcome [7] | Potency [8] | Potency [9]

CC(=O)c1cc(C(C)(C)C)cc2c1CCC2(C)C
inactive: outcome [1] | Potency [2] | outcome [3] | outcome [4] | outcome [5] | Potency [6] | outcome [7] | Potency [8] | Potency [9]

COC12CC[C@@]3(C[C@@H]1C(C)(O)C(C)(C)C)[C@H]1Cc4ccc(O)c5c4[C@@]3(CCN1CC1CC1)[C@H]2O5 (some centres undefined)
inactive: outcome [1] | Potency [2] | outcome [3] | outcome [4] | outcome [5] | Potency [6] | outcome [7] | Potency [8]

CC(C)OS(C)(=O)=O
inactive: outcome [1] | Potency [2] | outcome [3] | outcome [4] | outcome [5] | Potency [6] | outcome [7] | Potency [8]

CCCCCCCCCCCCCCCCCCn1cc[n+](C)c1
inactive: outcome [1] | Potency [2] | outcome [3] | outcome [4] | outcome [5] | Potency [6] | outcome [7] | Potency [8]

Clc1ccc(CO/N=C(\Cn2ccnc2)c2ccc(Cl)cc2Cl)c(Cl)c1
inactive: outcome [1] | Potency [2] | outcome [3] | outcome [4] | outcome [5] | Potency [6] | outcome [7] | Potency [8]

COc1ccc(OC)c(CC(C)N)c1 (centres undefined)
inactive: outcome [1] | Potency [2] | outcome [3] | outcome [4] | outcome [5] | Potency [6] | outcome [7] | Potency [8]

CC[C@H]1C[C@@H]2C[C@H]3c4[nH]c5ccc(OC)cc5c4CCN(C2)[C@@H]13
inactive: outcome [1] | Potency [2] | outcome [3] | outcome [4] | outcome [5] | Potency [6] | outcome [7] | Potency [8]

CCCCCCCCCCCCCCC(Br)C(=O)O (centres undefined)
inactive: outcome [1] | Potency [2] | outcome [3] | outcome [4] | outcome [5] | Potency [6] | outcome [7] | Potency [8]
